{"source": "the supplement of paper PMC7695840", "note": "Counter-ions that a name gives are not always drawn."}
{"test_system": "Staphylococcus aureus MW2 delta-mecA (mecA-)", "experiment": "normalized GFP fluorescence (growth of mecA- strain) (fraction of control range); higher = more growth of mecA- strain", "conditions": "compound concentration: 150 uM; cefoxitin: subinhibitory; fluorescent label: GFP", "method_in_brief": "(§1)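 Single-replicate 1536-well plates carried 150 μM compound (1.5% DMSO), onto which 5 µL/well of a 1:1 mix of pre-induced S. aureus MW2 cells was dispensed: gene-carrying cells tagged with DsRed and deletion cells tagged with GFP, in LB with a subinhibitory antibiotic dose set daily. Incubation ran 20 h at 37 °C, 90% humidity, unshaken, followed by DsRed (540/590) and GFP (485/520) reads. Per-plate scaling of each channel used single-strain control medians, and plates with high untreated ratios and rows with DsRed/GFP >10 were excluded.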"}
{"smiles": "CC(=O)N(CC(O)CO)c1c(I)c(C(=O)NCC(O)CO)c(I)c(C(=O)NCC(O)CO)c1I", "note": "(stereo not given)", "normalized GFP fluorescence": 0.415}
{"smiles": "CN1Cc2c(N)cccc2C(c2ccccc2)C1", "note": "(stereo not given)", "normalized GFP fluorescence": 0.359}
{"smiles": "CCN(CC)C(=O)c1ccc(O)c(OC)c1", "normalized GFP fluorescence": 0.00273}
{"smiles": "OCCN(CCO)c1nc(N2CCCCC2)c2nc(N(CCO)CCO)nc(N3CCCCC3)c2n1", "normalized GFP fluorescence": 0.523}
{"smiles": "CN(C)C(=N)NC(=N)N", "normalized GFP fluorescence": 0.544}
{"smiles": "Cc1ccc(N(CC2=NCCN2)c2cccc(O)c2)cc1", "normalized GFP fluorescence": 0.3}
{"smiles": "CCCNS(=O)(=O)Nc1ncnc(OCCOc2ncc(Br)cn2)c1-c1ccc(Br)cc1", "note": "[Macitentan]", "normalized GFP fluorescence": 0.0399}
{"smiles": "CCCC(=O)Nc1ccc(OCC(O)CNC(C)C)c(C(C)=O)c1", "note": "(stereo not given)", "normalized GFP fluorescence": 0.332}
{"smiles": "CC(C)N1CCN(c2ccc(OCC3COC(Cn4cncn4)(c4ccc(Cl)cc4Cl)O3)cc2)CC1", "note": "(stereo not given)", "normalized GFP fluorescence": 0.199}
{"smiles": "Cn1c(=O)c2nc[nH]c2n(C)c1=O", "normalized GFP fluorescence": 0.449}
{"smiles": "O=C(O)CCCCCCCC(=O)O", "normalized GFP fluorescence": 0.422}
{"smiles": "CNC[C@H](O)c1ccc(O)c(O)c1", "normalized GFP fluorescence": 0.95}
{"smiles": "Oc1cccc(O)c1", "normalized GFP fluorescence": 0.565}
{"smiles": "COc1cc2c(cc1Cc1cccc(Cl)c1F)c(=O)c(C(=O)O)cn2[C@H](CO)C(C)C", "note": "[Elvitegravir (GS-9137)]", "normalized GFP fluorescence": 0.0202}
{"smiles": "OC[C@H]1O[C@@H](n2cnc3c2N=CNC[C@H]3O)C[C@@H]1O", "note": "[Pentostatin]", "normalized GFP fluorescence": 0.461}
{"smiles": "COc1cc(Nc2ncc(F)c(Nc3ccc4c(n3)N(COP(=O)(O)O)C(=O)C(C)(C)O4)n2)cc(OC)c1OC", "note": "[R788 (Fostamatinib)]", "normalized GFP fluorescence": 0.503}
{"smiles": "O=C1c2cccc3c2[C@H](CCC3)CN1[C@@H]1CN2CCC1CC2", "note": "[Palonosetron HCl]", "normalized GFP fluorescence": 0.203}
{"smiles": "C#Cc1cccc(Nc2ncnc3cc4c(cc23)OCCOCCOCCO4)c1", "note": "[Icotinib]", "normalized GFP fluorescence": 0.488}
{"smiles": "C=C1CC[C@H](O)C/C1=C/C=C1\\CCC[C@]2(C)[C@@H]([C@H](C)/C=C/[C@H](C)C(C)C)CC[C@@H]12", "normalized GFP fluorescence": 0.177}
{"smiles": "Cc1cc(=O)[nH]c(=S)[nH]1", "normalized GFP fluorescence": 0.707}
{"smiles": "CN(C)CCN(Cc1cccs1)c1ccccn1", "normalized GFP fluorescence": 0.185}
{"smiles": "CN(C)CCCN1c2ccccc2CCc2ccccc21", "normalized GFP fluorescence": 0.0133}
{"smiles": "CN1CCCC(n2nc(Cc3ccc(Cl)cc3)c3ccccc3c2=O)CC1", "note": "(stereo not given) [Azelastine hydrochloride (Astelin)]", "normalized GFP fluorescence": 0.112}
{"smiles": "COC(=O)C1=C(C)NC(C)=C(C(=O)OCCN2CCN(C(c3ccccc3)c3ccccc3)CC2)C1c1cccc([N+](=O)[O-])c1", "note": "(stereo not given)", "normalized GFP fluorescence": 0.002}
{"smiles": "CC1(C)O[C@@H]2C[C@H]3[C@@H]4CCC5=CC(=O)CC[C@]5(C)[C@@]4(F)[C@@H](O)C[C@]3(C)[C@]2(C(=O)CCl)O1", "normalized GFP fluorescence": 0.195}
{"smiles": "O=C(O)C(=O)O.[NH-][C@@H]1CCCC[C@H]1[NH-].[Pt+2]", "normalized GFP fluorescence": 0.253}
{"smiles": "O.O.O.O.O=C([O-])CC(O)(CC(=O)[O-])C(=O)[O-].[Li+].[Li+].[Li+]", "normalized GFP fluorescence": 0.18}
{"smiles": "C=CC[C@@H]1/C=C(\\C)C[C@H](C)C[C@H](OC)[C@H]2O[C@@](O)(C(=O)C(=O)N3CCCC[C@H]3C(=O)O[C@H](/C(C)=C/[C@@H]3CC[C@@H](O)[C@H](OC)C3)[C@H](C)[C@@H](O)CC1=O)[C@H](C)C[C@@H]2OC", "normalized GFP fluorescence": 0.0654}
{"smiles": "CC(=O)N(CC(O)CO)c1c(I)c(C(=O)NCCO)c(I)c(C(=O)NCC(O)CO)c1I", "note": "(stereo not given)", "normalized GFP fluorescence": 0.914}
{"smiles": "CC/C(=C(/CC)c1ccc(O)cc1)c1ccc(O)cc1", "normalized GFP fluorescence": 0.0115}
{"smiles": "CCN1CCCC1CNC(=O)c1cc(S(N)(=O)=O)ccc1OC", "note": "(stereo not given)", "normalized GFP fluorescence": 0.362}
{"smiles": "CC[C@@H]1C(=O)OC[C@@H]1Cc1cncn1C", "normalized GFP fluorescence": 0.483}
{"smiles": "Cc1c(O)c(=O)ccn1C", "note": "[Deferiprone]", "normalized GFP fluorescence": 0.292}
{"smiles": "CC(C)OC(=O)C(C)(C)Oc1ccc(C(=O)c2ccc(Cl)cc2)cc1", "normalized GFP fluorescence": 0.203}
{"smiles": "CCN(CC)CC(=O)Nc1c(C)cccc1C", "normalized GFP fluorescence": 0.574}
{"smiles": "Cc1cccc(C)c1OCC(=O)N[C@@H](Cc1ccccc1)[C@@H](O)C[C@H](Cc1ccccc1)NC(=O)[C@H](C(C)C)N1CCCNC1=O", "note": "[Lopinavir (ABT-378)]", "normalized GFP fluorescence": 0.126}
{"smiles": "CC(C)(CO)[C@@H](O)C(=O)NCCCO", "normalized GFP fluorescence": 0.406}
{"smiles": "CCN(CC)CCNC(=O)c1ccc(N)cc1", "normalized GFP fluorescence": 0.328}
{"smiles": "CC(CN1c2ccccc2Sc2ccccc21)N(C)C", "note": "(stereo not given)", "normalized GFP fluorescence": -0.00976}
{"smiles": "CC(=O)NS(=O)(=O)c1ccc(N)cc1", "normalized GFP fluorescence": 0.792}
{"test_system": "Staphylococcus aureus MW2 (mecA+)", "experiment": "normalized DsRed fluorescence (growth of mecA+ strain) (fraction of control range); higher = more growth of mecA+ strain", "conditions": "compound concentration: 150 uM; cefoxitin: subinhibitory; fluorescent label: DsRed", "method_in_brief": "as §1"}
{"smiles": "CC(=O)N(CC(O)CO)c1c(I)c(C(=O)NCC(O)CO)c(I)c(C(=O)NCC(O)CO)c1I", "note": "(stereo not given)", "normalized DsRed fluorescence": 0.849}
{"smiles": "CN1Cc2c(N)cccc2C(c2ccccc2)C1", "note": "(stereo not given)", "normalized DsRed fluorescence": 0.781}
{"smiles": "CCN(CC)C(=O)c1ccc(O)c(OC)c1", "normalized DsRed fluorescence": 0.0959}
{"smiles": "OCCN(CCO)c1nc(N2CCCCC2)c2nc(N(CCO)CCO)nc(N3CCCCC3)c2n1", "normalized DsRed fluorescence": 0.744}
{"smiles": "CN(C)C(=N)NC(=N)N", "normalized DsRed fluorescence": 0.887}
{"smiles": "Cc1ccc(N(CC2=NCCN2)c2cccc(O)c2)cc1", "normalized DsRed fluorescence": 0.634}
{"smiles": "CCCNS(=O)(=O)Nc1ncnc(OCCOc2ncc(Br)cn2)c1-c1ccc(Br)cc1", "note": "[Macitentan]", "normalized DsRed fluorescence": 0.379}
{"smiles": "CCCC(=O)Nc1ccc(OCC(O)CNC(C)C)c(C(C)=O)c1", "note": "(stereo not given)", "normalized DsRed fluorescence": 0.62}
{"smiles": "CC(C)N1CCN(c2ccc(OCC3COC(Cn4cncn4)(c4ccc(Cl)cc4Cl)O3)cc2)CC1", "note": "(stereo not given)", "normalized DsRed fluorescence": 0.734}
{"smiles": "Cn1c(=O)c2nc[nH]c2n(C)c1=O", "normalized DsRed fluorescence": 0.42}
{"smiles": "O=C(O)CCCCCCCC(=O)O", "normalized DsRed fluorescence": 0.443}
{"smiles": "CNC[C@H](O)c1ccc(O)c(O)c1", "normalized DsRed fluorescence": 0.812}
{"smiles": "Oc1cccc(O)c1", "normalized DsRed fluorescence": 0.516}
{"smiles": "COc1cc2c(cc1Cc1cccc(Cl)c1F)c(=O)c(C(=O)O)cn2[C@H](CO)C(C)C", "note": "[Elvitegravir (GS-9137)]", "normalized DsRed fluorescence": 0.102}
{"smiles": "OC[C@H]1O[C@@H](n2cnc3c2N=CNC[C@H]3O)C[C@@H]1O", "note": "[Pentostatin]", "normalized DsRed fluorescence": 0.689}
{"smiles": "COc1cc(Nc2ncc(F)c(Nc3ccc4c(n3)N(COP(=O)(O)O)C(=O)C(C)(C)O4)n2)cc(OC)c1OC", "note": "[R788 (Fostamatinib)]", "normalized DsRed fluorescence": 0.475}
{"smiles": "O=C1c2cccc3c2[C@H](CCC3)CN1[C@@H]1CN2CCC1CC2", "note": "[Palonosetron HCl]", "normalized DsRed fluorescence": 0.709}
{"smiles": "C#Cc1cccc(Nc2ncnc3cc4c(cc23)OCCOCCOCCO4)c1", "note": "[Icotinib]", "normalized DsRed fluorescence": 0.429}
{"smiles": "C=C1CC[C@H](O)C/C1=C/C=C1\\CCC[C@]2(C)[C@@H]([C@H](C)/C=C/[C@H](C)C(C)C)CC[C@@H]12", "normalized DsRed fluorescence": 0.448}
{"smiles": "Cc1cc(=O)[nH]c(=S)[nH]1", "normalized DsRed fluorescence": 0.716}
{"smiles": "CN(C)CCN(Cc1cccs1)c1ccccn1", "normalized DsRed fluorescence": 0.778}
{"smiles": "CN(C)CCCN1c2ccccc2CCc2ccccc21", "normalized DsRed fluorescence": 1.83}
{"smiles": "CN1CCCC(n2nc(Cc3ccc(Cl)cc3)c3ccccc3c2=O)CC1", "note": "(stereo not given) [Azelastine hydrochloride (Astelin)]", "normalized DsRed fluorescence": 1.13}
{"smiles": "COC(=O)C1=C(C)NC(C)=C(C(=O)OCCN2CCN(C(c3ccccc3)c3ccccc3)CC2)C1c1cccc([N+](=O)[O-])c1", "note": "(stereo not given)", "normalized DsRed fluorescence": 0.944}
{"smiles": "CC1(C)O[C@@H]2C[C@H]3[C@@H]4CCC5=CC(=O)CC[C@]5(C)[C@@]4(F)[C@@H](O)C[C@]3(C)[C@]2(C(=O)CCl)O1", "normalized DsRed fluorescence": 0.844}
{"smiles": "O=C(O)C(=O)O.[NH-][C@@H]1CCCC[C@H]1[NH-].[Pt+2]", "normalized DsRed fluorescence": 1.17}
{"smiles": "O.O.O.O.O=C([O-])CC(O)(CC(=O)[O-])C(=O)[O-].[Li+].[Li+].[Li+]", "normalized DsRed fluorescence": 1.09}
{"smiles": "C=CC[C@@H]1/C=C(\\C)C[C@H](C)C[C@H](OC)[C@H]2O[C@@](O)(C(=O)C(=O)N3CCCC[C@H]3C(=O)O[C@H](/C(C)=C/[C@@H]3CC[C@@H](O)[C@H](OC)C3)[C@H](C)[C@@H](O)CC1=O)[C@H](C)C[C@@H]2OC", "normalized DsRed fluorescence": 1.59}
{"smiles": "CC(=O)N(CC(O)CO)c1c(I)c(C(=O)NCCO)c(I)c(C(=O)NCC(O)CO)c1I", "note": "(stereo not given)", "normalized DsRed fluorescence": 0.86}
{"smiles": "CC/C(=C(/CC)c1ccc(O)cc1)c1ccc(O)cc1", "normalized DsRed fluorescence": 0.065}
{"smiles": "CCN1CCCC1CNC(=O)c1cc(S(N)(=O)=O)ccc1OC", "note": "(stereo not given)", "normalized DsRed fluorescence": 0.764}
{"smiles": "CC[C@@H]1C(=O)OC[C@@H]1Cc1cncn1C", "normalized DsRed fluorescence": 0.892}
{"smiles": "Cc1c(O)c(=O)ccn1C", "note": "[Deferiprone]", "normalized DsRed fluorescence": 0.96}
{"smiles": "CC(C)OC(=O)C(C)(C)Oc1ccc(C(=O)c2ccc(Cl)cc2)cc1", "normalized DsRed fluorescence": 0.698}
{"smiles": "CCN(CC)CC(=O)Nc1c(C)cccc1C", "normalized DsRed fluorescence": 0.76}
{"smiles": "Cc1cccc(C)c1OCC(=O)N[C@@H](Cc1ccccc1)[C@@H](O)C[C@H](Cc1ccccc1)NC(=O)[C@H](C(C)C)N1CCCNC1=O", "note": "[Lopinavir (ABT-378)]", "normalized DsRed fluorescence": 0.671}
{"smiles": "CC(C)(CO)[C@@H](O)C(=O)NCCCO", "normalized DsRed fluorescence": 0.653}
{"smiles": "CCN(CC)CCNC(=O)c1ccc(N)cc1", "normalized DsRed fluorescence": 0.696}
{"smiles": "CC(CN1c2ccccc2Sc2ccccc21)N(C)C", "note": "(stereo not given)", "normalized DsRed fluorescence": 0.917}
{"smiles": "CC(=O)NS(=O)(=O)c1ccc(N)cc1", "normalized DsRed fluorescence": 0.694}
